Data as given in PubChem BioAssay AID1159580 (chemical genetic matrix, 2015).
Hit rate of the full screen: of about 5,500 compounds, about 2,000 (36%) were called active. About 18% were inconclusive and are not listed. Rule as the data show it: active = normalized growth mostly below about 0.91 (no sharp cut-off); inconclusive = no clear call, values can overlap the other calls; inactive = mostly above about 0.92. The list shows a part of the results.

Assay: chemical genetic growth profiling, strain panel (AID 1159580);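 also: tested at 20 µM; growth read once vehicle control cultures reached saturation at 30 °C; 1 = growth at the plate median or of vehicle wells; lower values mean less growth of the strain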
Details: growth OD
[1] = S. cerevisiae deletion strains, locus YAL013W, strain DEP1, active compounds read low
[2] = S. cerevisiae deletion strains, locus YGR078C, strain PAC10, active compounds read low
[3] = S. cerevisiae deletion strains, locus YMR263W, strain SAP30, active compounds read low
[4] = S. cerevisiae deletion strains, locus YPL055C, strain LGE1, active compounds read low

Measured: normalized growth

c1cc(C2CCCCC2)ccc1C1CCCCC1
inactive: [1] 1.01 | S. cerevisiae deletion strains, locus YBR229C, strain ROT2, active compounds read low 1 | S. cerevisiae deletion strains, locus YCL061C, strain MRC1, active compounds read low 0.965 | S. cerevisiae deletion strains, locus YDL101C, strain DUN1, active compounds read low 0.968 | S. cerevisiae deletion strains, locus YDR150W, strain NUM1, active compounds read low 0.958 | S. cerevisiae deletion strains, locus YEL061C, strain CIN8, active compounds read low 1.01 | [2] 0.982 | S. cerevisiae deletion strains, locus YHR030C, strain SLT2, active compounds read low 0.878 | S. cerevisiae deletion strains, locus YHR087W, strain rtc3, active compounds read low 1.04 | S. cerevisiae deletion strains, locus YJR043C, strain POL32, active compounds read low 1 | S. cerevisiae deletion strains, locus YJR075W, strain HOC1, active compounds read low 1.03 | S. cerevisiae deletion strains, locus YLR039C, strain RIC1, active compounds read low 1.05 | S. cerevisiae deletion strains, locus YLR058C, strain SHM2 (second series), active compounds read low 1.02 | S. cerevisiae deletion strains, locus YLR085C, strain ARP6, active compounds read low 1.04 | S. cerevisiae deletion strains, locus YLR262C, strain YPT6, active compounds read low 1.04 | S. cerevisiae deletion strains, locus YML094W, strain GIM5, active compounds read low 1.02 | S. cerevisiae deletion strains, locus YMR219W, strain ESC1, active compounds read low 1.04 | [3] 1 | S. cerevisiae deletion strains, locus YNL153C, strain GIM3, active compounds read low 0.983 | S. cerevisiae deletion strains, locus YNL298W, strain CLA4 (second series), active compounds read low 0.987 | S. cerevisiae deletion strains, locus YNL322C, strain KRE1, active compounds read low 1.01 | S. cerevisiae deletion strains, locus YNR030W, strain Alg12, active compounds read low 0.967 | S. cerevisiae deletion strains, locus YOL006C, strain TOP1, active compounds read low 0.893 | [4] 1.05 | S. cerevisiae deletion strains, locus YPL241C, strain CIN2, active compounds read low 1 | S. cerevisiae deletion strains, locus YPR135W, strain CTF4, active compounds read low 1.05 | S. cerevisiae strains, strain wild type, active compounds read low 0.973

CC(=O)NBr
inactive: [1] 1.02 | S. cerevisiae deletion strains, locus YAL040C, strain CLN3, active compounds read low 0.995 | S. cerevisiae deletion strains, locus YDR363W, strain ESC2, active compounds read low 1.01 | S. cerevisiae deletion strains, locus YER002W, strain NOP16, active compounds read low 1.01 | [2] 1.01 | [3] 1 | S. cerevisiae deletion strains, locus YNL128W, strain TEP1, active compounds read low 1.01 | S. cerevisiae deletion strains, locus YNL175C, strain NOP13, active compounds read low 1.01 | S. cerevisiae deletion strains, locus YNL197C, strain WHI3, active compounds read low 0.997 | S. cerevisiae deletion strains, locus YNL224C, strain SQS1, active compounds read low 1.01 | S. cerevisiae deletion strains, locus YOR083W, strain WHI5 (second series), active compounds read low 1.01 | [4] 0.999
